Bioassay records from PubChem.
Tb PGK inh: blocks T. brucei phosphoglycerate kinase. P07378. PGK/GAPDH coupled, Kinase-Glo luminescence, 60 min. Potency, µM (doses to about 57.5 µM), actives largely listed as inhibitors. 380,000 tested, 0.043% active. AID 602233; further: nearly all actives have a fitted effect of over 60% in size
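Luminescent ATP detection (Kinase-Glo Plus) follows a 60-minute room-temperature incubation, with wells lacking PGK as controls. Buffer: 100 mM TEA (pH 7.6), 5 mM MgCl2, 0.01% Tween-20. Coupling enzyme GAPDH (100 nM final) supplies unstable 1,3-BPG in-well.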
Chronic BCR inh: blocks chronic active B-cell receptor signaling; ABC-DLBCL IkBa-CBG/CBR reporter, luminescence ratio, 4 h; Potency, µM (top dose mostly 46.1 µM), hits mostly inhibitors; 340,000 tested, 0.05% active; AID 493014; active means well fitted inhibition curve with a large enough effect in the signal ratio, with a control signal flat, not every such curve was filed as active; inconclusive means small, poorly fitted or top-dose-only effect, or effect the other way, or a change in a side signal; the % refers to the signal ratio
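Compounds up to 46 uM were incubated four hours with TMD8 cells whose green CBG68 luciferase is fused to IkappaBalpha; red CBR luminescence normalised the signal, and concentration-effect curves were fitted to fusion, red and ratio data.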
Tb PFK inh-1: T. brucei PFK enzyme inhibition | 330,000 tested, 0.17% active | T. brucei PFK, ADP-Glo luminescence | AID 485367 | Potency, µM (doses to about 57.5 µM), actives largely listed as inhibitors | O15648; further: nearly all actives have a fitted effect of over 60% in size
Target sequence (O15648 whole entry, looked up): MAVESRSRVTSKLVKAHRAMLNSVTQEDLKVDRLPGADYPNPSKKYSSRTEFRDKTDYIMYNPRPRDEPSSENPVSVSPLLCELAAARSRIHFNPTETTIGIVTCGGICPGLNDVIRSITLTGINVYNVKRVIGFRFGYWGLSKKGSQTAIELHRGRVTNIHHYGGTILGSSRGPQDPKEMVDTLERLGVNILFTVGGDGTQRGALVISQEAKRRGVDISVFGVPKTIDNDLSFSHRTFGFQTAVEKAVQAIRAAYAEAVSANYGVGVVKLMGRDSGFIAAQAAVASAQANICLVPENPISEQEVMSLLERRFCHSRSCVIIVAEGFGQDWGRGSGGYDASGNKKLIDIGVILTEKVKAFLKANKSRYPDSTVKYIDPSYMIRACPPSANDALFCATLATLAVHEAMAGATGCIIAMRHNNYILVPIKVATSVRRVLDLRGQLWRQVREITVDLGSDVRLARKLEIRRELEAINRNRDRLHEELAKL
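Activity is normalized to no-enzyme wells (full inhibition) and 1.25 nM enzyme wells (no inhibition). Reaction: 0.5 mM F6P, 0.1 mM ATP, 45 min RT, ADP-Glo luminescence; concentration-response curves fitted and classed by quality.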
ERG-DNA inh: inhibitors of human ERG Ets domain-DNA interaction; fluorescence polarization, His-ERG Ets domain / labelled DNA; Potency, µM (top dose mostly 76.9 µM), usual class: inhibitors; 370,000 tested, 0.028% active; AID 624246; active means well fitted inhibition curve with a large enough effect in the polarisation, with a control signal flat; inconclusive means small, poorly fitted or top-dose-only effect, or effect the other way, or a change in a side signal; inactive means no such curve, though single readings can be large or run the other way; the % refers to the polarisation;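 further: polarization taken with two DNA probes labelled with fluorescein and Texas red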
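His-tagged ERG Ets domain (1 uM in the protein solution; 300mM KCl, 50mM Tris-HCl, 1mM EDTA, 1mM DTT, pH 7.5) received compound, then a probe mix of 5 nM fluorescein-DNA and 100nM Texas-615-DNA. Fluorescence polarization was read for both dyes.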
Pin1 inh: human Pin1 inhibition | 390,000 tested, 0.009% active | Potency, µM (top dose mostly 115 µM), actives largely listed as inhibitors | Pin1 FP peptide displacement, HiFluor488, 10 min | Q13526; active means well fitted inhibition curve with a large enough effect in the polarisation, with a control signal flat, not every such curve was filed as active; inconclusive means small, poorly fitted or top-dose-only effect, or effect the other way, or a change in a side signal; inactive means no such curve, though single readings can be large or run the other way; the % refers to the polarisation
Target sequence (Q13526 whole entry, looked up): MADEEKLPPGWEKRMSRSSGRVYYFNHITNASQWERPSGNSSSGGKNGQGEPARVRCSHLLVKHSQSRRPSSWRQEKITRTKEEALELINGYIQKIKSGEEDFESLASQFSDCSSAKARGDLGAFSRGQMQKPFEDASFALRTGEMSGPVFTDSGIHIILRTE
TbPFK ATP: inhibits T. brucei PFK measured by ATP depletion; shares compounds with Tb PFK inh-1; Tb PFK enzyme, ATP depletion, Kinase-Glo Plus luminescence; Potency, µM (highest dose often 57.5 µM); 1,100 tested, 47% active; AID 504636; calls by dose curve; further: nearly all actives have a fitted effect of over 60% in size
Tb PFK inh-2: T. brucei PFK enzyme inhibition, hit validation; 1,100 tested, 41% active; shares compounds with Tb PFK inh-1; purified T. brucei PFK, ADP-Glo luminescence, 45 min; Potency, µM (series often up to 57.5 µM), actives largely listed as inhibitors; further: nearly all actives have a fitted effect of over 60% in size
Numbers stand for hits; 0 = inactive; ? = inconclusive; - = no result shown. Most compounds without a hit are left out; they make up all but 0.25% or so of the library. Unless noted, the call rests on the fitted dose curve; in most records, active means well fitted curve in the direction sought with a large enough effect; inconclusive means small, poorly fitted or top-dose-only effect, or another doubt; inactive means no such curve, though single readings can be large; an effect the other way counts as inactive or inconclusive.

SMILES | Tb PGK inh | Chronic BCR inh | Tb PFK inh-1 | ERG-DNA inh | Pin1 inh | TbPFK ATP | Tb PFK inh-2
N#Cc1nc(-c2cccc3ccccc23)oc1NCC#CCOC(=O)c1cccs1 | - | 0 | 21µM | - | - | 8.5µM | 27µM
COC(=O)C1=C[C@@H](C(=O)OC)C2C3=C(C(=O)[C@@]2(C)NC(=O)c2ccccc2)[C@H](C)n2c(=O)n(C)c(=O)n2[C@@H]3C1 (stereo partly specified) | - | - | - | - | 0 | - | -
C/C(=C\c1ccc(N(C)C)cc1)[N+](=O)[O-] | 0 | ? | ? | 0 | 0 | 0 | ?
O=C(O)Cc1ccc(NC(=O)Nc2ccc(Br)cc2)cc1 | 0 | 0 | ? | 0 | 0 | 12µM | 24µM
Cc1ccc(NNC(=O)Nc2ccc(Cl)cc2)nn1 | 0 | ? | 24µM | 0 | 0 | 24µM | ?
Nc1ccn(Cc2cccc(Cl)c2)n1 | 0 | 0 | 27µM | 0 | 0 | 19µM | ?
Clc1ccc(CN2C3=NCCN3c3ccccc32)cc1Cl | 0 | ? | 6.7µM | 0 | 0 | 3µM | 6µM
CCCN1CNc2c(c(=O)[nH]c(=S)n2CCc2ccc(OC)cc2OC)C1 | - | - | - | - | 0 | - | -
CN(C)c1cc(Cl)c2nonc2c1N | 0 | 0 | ? | 0 | 0 | 21µM | ?
O=P(c1ccccc1)(c1ccccc1)c1cnc2ccccn12 | - | - | - | - | 0 | - | -
CCOc1ccccc1-n1nnc(-c2nc(-c3ccccc3C)no2)c1C | 0 | - | - | 0 | 0 | - | -
CC[n+]1c(C)sc2cc(C)ccc21 | 0 | ? | ? | 0 | 0 | 0 | 0
CN(C)c1ccc(NC(=O)c2ccc(Cn3cc([N+](=O)[O-])cn3)cc2)cc1 | 0 | ? | 24µM | 0 | 0 | 12µM | 27µM
CCN(CC)c1cc(Cl)c2nonc2c1N | 0 | ? | 0 | 0 | 0 | - | -
Cn1nnnc1Sc1ncnc2scc(-c3ccc4c(=O)ccoc4c3)c12 | - | - | - | - | 0 | - | -
O=C(Nc1cnn(Cc2ccc(Cl)c(Cl)c2)c1)c1nc2ncccn2n1 | 0 | ? | 5.4µM | 0 | 0 | 2.7µM | 5.4µM
CCc1cccc(C)c1NC(=O)CN1C(=O)c2c(c3ccccc3n2C)C1c1ccc(OC)cc1 (stereo unspecified) | 0 | - | - | 0 | 0 | - | -
CC1=C(C(=O)Nc2ccccc2C(F)(F)F)C(c2ccc(C)s2)NC(=S)N1 (stereo unspecified) | 0 | 0 | ? | 0 | 0 | 0 | 0
Cc1ccc(NC(=O)CSc2ncc3ccccn23)cc1C | 0 | 0 | 9.5µM | 0 | 0 | ? | 0
N#CN=c1snc(-c2ccccc2)n1-c1ccc(Cl)cc1 | - | - | - | - | 0 | - | -
COc1ccc(N(C(C)=O)S(=O)(=O)c2cc(OC)ccc2OC)cc1 | 0 | 0 | 0 | 0 | 0 | - | -
O=C(COC(=O)CCOc1ccccc1)NCc1ccco1 | 0 | 0 | ? | 0 | ? | ? | ?
COC(=O)CN1C(=O)[C@@H]2[C@H](C1=O)[C@@H]1CC(C(=O)OC)=C[C@@H](C(=O)OC)C3C1=C(C(=O)C31CCCCC1)[C@@H]2C (stereo partly specified) | - | - | - | - | 0 | - | -
O=S1(=O)N=C(Oc2ccccc2Cl)c2ccccc21 | - | - | - | - | 0 | - | -
COc1ccc(OC)c(S(=O)(=O)N(C(C)=O)c2ccc3oc(=O)sc3c2)c1 | 0 | ? | ? | 0 | 0 | 0 | ?
SMILES | Tb PGK inh | Chronic BCR inh | Tb PFK inh-1 | ERG-DNA inh | Pin1 inh | TbPFK ATP | Tb PFK inh-2
O=C(COc1ccccc1)NCc1ccco1 | 0 | - | - | 0 | 0 | - | -
Cc1ccc(-c2ccnc(N3CCC(C(N)=O)CC3)n2)cc1 | - | - | - | - | 0 | - | -
Cc1nc2ccccc2n1CC(=O)c1ccc(O)c(O)c1 | 0 | 0 | 30µM | 0 | 0 | ? | ?
COc1ccc(C2=Nn3c(nnc3-c3ccc(OC)cc3OC)SC2)cc1 | - | - | - | - | 0 | - | -
C[C@]12CC[C@@H]3c4ccc(O)c(O)c4CC[C@H]3[C@@H]1CC[C@@H]2O | 0 | ? | 13µM | 0 | 0 | 7.6µM | 13µM
O=C(Nc1ccc(Cc2ccncc2)cc1)c1ccc(Cl)c([N+](=O)[O-])c1 | 0 | ? | 21µM | 0 | 0 | 21µM | ?
O=C(CC1SC(=O)N(c2ccccc2)C1=O)Nc1ccc(Br)cc1 (stereo unspecified) | 0 | ? | 19µM | 0 | 0 | ? | ?
CC(C)(CO)NC(=O)c1ccc2nc(Cc3cccc(Cl)c3)oc2c1 | 0 | 0 | 0 | 0 | 0 | - | -
O=C(Nn1cnnc1)c1ccc(Cl)c([N+](=O)[O-])c1 | 0 | ? | ? | 0 | 0 | 0 | ?
O=C(Nc1cc(S(=O)(=O)N2CCOCC2)ccc1N1CCCC1)c1ccc(Cl)cc1 | 0 | 0 | ? | 0 | 0 | 24µM | ?
C[C@]12CC[C@@H]3c4ccc(O)cc4CC[C@H]3[C@@H]1CC[C@@H]2O | 0 | ? | 0 | 0 | 0 | - | -
COc1cc(/C=C(\C#N)C(=O)c2ccc(O)c(O)c2)cc(I)c1O | ? | ? | 1.7µM | 0 | ? | 0 | 0
Nc1nc(N2CCN(c3cccc(Cl)c3)CC2)n[nH]1 | 0 | 0 | 27µM | 0 | 0 | ? | 0
CC1CN(S(=O)(=O)c2cc(C(=O)NCc3ccncc3)ccc2Cl)CC(C)O1 (stereo unspecified) | 0 | 0 | ? | 0 | 0 | ? | ?
CCN1/C(=C/C=C/c2oc3ccc(-c4ccccc4)cc3[n+]2CC)Oc2ccc(-c3ccccc3)cc21 | 0 | ? | ? | 32µM | 0 | 0 | ?
O=C(O)COc1ccc(/C=N/NC(=O)c2ccc(-c3csc(Nc4ccc(Cl)cc4)n3)cc2)cc1 | ? | ? | ? | 0 | - | 1.7µM | 2.4µM
COc1ccc(-c2cnc(N3CCC(C(N)=O)CC3)s2)cc1OC | - | - | - | - | 0 | - | -
COc1ccccc1OCCNC(=O)Cc1ccc(Cl)c(Cl)c1 | 0 | 0 | ? | 0 | 0 | ? | ?
O=S(=O)(c1ccc(F)cc1)N1CCN(c2nc(-c3cccc(Br)c3)nc3ccccc23)CC1 | - | - | - | - | 0 | - | -
C[C@]12CC[C@@H]3c4cc(O)c(O)cc4CC[C@H]3[C@@H]1CC[C@@H]2O | 0 | ? | ? | 0 | 0 | 3.4µM | 4.8µM
O=C(CNC(=O)c1cccc(Cl)c1)OC(C(=O)Nc1cc(C(F)(F)F)ccc1Cl)c1ccccc1 (stereo unspecified) | - | - | - | - | 0 | - | -
COc1ccc(C(=O)NCc2ccc(Cl)c(Cl)c2)cc1OC | 0 | 0 | 13µM | 0 | 0 | 8.5µM | 27µM
CC(=O)Nc1cccc(OC2=NS(=O)(=O)c3ccccc32)c1 | - | - | - | - | 0 | - | -
COc1ccc(-c2nn3c(-c4cc(-c5ccccc5)n[nH]4)nnc3s2)cc1 | - | - | - | - | 0 | - | -
O=C(Nc1cc(S(=O)(=O)N2CCOCC2)ccc1N1CCCCC1)c1ccc(Cl)cc1 | 0 | 0 | 0 | 0 | 0 | - | -
O=C(NCc1ccncc1)c1ccc(Cl)c(S(=O)(=O)N2CCCCC2)c1 | 0 | 0 | 0 | 0 | 0 | - | -
CCN1CC(CNC(=O)c2ccc3nc(Cc4cccc(Cl)c4)oc3c2)CC1=O (stereo unspecified) | 0 | ? | ? | 0 | 0 | ? | 15µM
